# According to ChEMBL document CHEMBL4888484, “Replenishing the malaria drug discovery pipeline: Screening and hit evaluation of the MMV Hit Generation Library 1 (HGL1) against asexual blood stage Plasmodium falciparum ,using a nano luciferase reporter read-out” (2022):
# About 420 (8.8%) of roughly 4,800 compounds showed an effect of 50% or more. The full list was thinned out, with strong results kept by preference.
# Tested on: Plasmodium falciparum
# Assay: Confirmatory screen in NF54 nanoGlo assay, in single point, at 2uM, 72h
# Type: functional, Erythrocyte
# Details: timepoint 72 hour
row,Structure (SMILES),% Inhibition
1,CC(C)(C)CC(=O)Nc1ccc2c(c1)C(N1CCCCC1)=Nc1ccccc1O2,-13%
2,COc1ccc(C)cc1-n1ccc(C(=O)N2CCCc3c(C(N)=O)cccc32)n1,-11%
3,c1ccc(Cn2ncc3cc(-c4nc(C5CC5)no4)cnc32)cc1,3%
4,COC(=O)Nc1nc(-c2ccccc2)c(-c2nc3ccccc3c(=O)n2-c2ccc(OC)cc2)s1,5%
5,Cc1ncoc1C(=O)N1CC(F)(F)C[C@H]1Cn1cc(C(=O)N2CCOCC2)nn1,-1%
6,COCCN(CC1CN(Cc2cccs2)CC1c1cccc(F)c1)C(=O)C(C)C (centres undefined),-3%
7,Cn1ccnc1CN1CCC[C@@](O)(CNS(=O)(=O)c2cccs2)CC1,-10%
8,O=C(N[C@H](c1ccccc1)C1CC1)N1CCN(S(=O)(=O)c2cccc(F)c2)CC1,4%
9,CC1(C)C[C@@H](NC(=O)c2cc3[nH]cnc3cc2F)CCO1,7%
10,CCc1ccccc1NC(=O)c1sccc1S(=O)(=O)N1CCc2ccccc2C1,2%
11,Oc1nc(-c2cccc(C(F)(F)F)c2)sc1-c1ccccc1,0%
12,Cc1cccc(NC(=O)c2c(C)sc3ncnc(N4CCCCC4)c23)c1C,10%
13,O=C(c1cccc(C(=O)N2CCN(C(c3ccccc3)c3ccccc3)CC2)c1)N1CCN(C(c2ccccc2)c2ccccc2)CC1,63%
14,O=C(CNC(=O)[C@H]1CC[C@H](CNS(=O)(=O)c2ccccc2)CC1)N1CCN(c2ccccc2)CC1,4%
15,Cc1ccc(-c2cn3c4ccccc4nc3n2CCN2CCN(C)CC2)cc1,2%
16,O=C(NC1CCOCC1)c1ccc(-c2ccc(F)c(F)c2F)cn1,6%
17,COC[C@@H](C)CNc1nc(C)cc(C)n1,-3%
18,CN(c1ccc(Cl)cn1)S(=O)(=O)c1ccc2ncccc2c1,-22%
19,O=C(Nc1cccc2ccccc12)c1nn[nH]c1NS(=O)(=O)c1ccccc1,-9%
20,Clc1cccc(CNCCCNc2ccncc2)c1Cl,71%
21,Cc1ccc(CN2CCN(CC(=O)NC3CCCCC3C)C2=O)cc1 (centres undefined),-10%
22,CCNC(=O)C1Cc2ccc(OC)cc2N2CCN(c3ccc(OC)cc3)CC12 (centres undefined),2%
23,COc1ccccc1C(=O)NC1=NN2C(=NC(c3ccc(Cl)cc3)=C[C@H]2c2ccc(Cl)cc2)N1,94%
24,CCOc1cc(CNCCCn2ccnc2)ccc1OCc1ccccc1,21%
25,CCc1cc(C(=O)N[C@@H](C)c2ccccc2)c2c(C3CC3)nn(Cc3ccccc3)c2n1,-6%

row,Structure (SMILES),% Inhibition
1,CS(=O)(=O)N1C[C@@H]2CCCN2c2cc(C(F)(F)F)ccc21,4%
2,CC(C)(C)c1ccc(C(=O)N[C@H]2C[C@@H]3CC[C@H]2C3)cc1,8%
3,O=C1C[C@@H](C(=O)N2CCC3(CCCCC3)C2)CCN1,-3%
4,COc1ccc(Nc2nnc(-c3ccc(NC(=O)C(=O)NCCCn4ccnc4)cc3)s2)cc1,56%
5,Cc1ccc(S(=O)(=O)N2CCN(C(=O)c3cc(C4CC4)nc4c3c(C)nn4C(C)C)CC2)cc1,-1%
6,Cc1cc(F)ccc1NC(=O)Cn1nc(C2CC2)c2c(C(F)F)cc(=O)[nH]c21,-4%
7,CCN1CCN(c2cccc(NC(=O)c3cc(F)cc4c(=O)c5cc(F)ccc5[nH]c34)c2)CC1,97%
8,CC(C)(C)OC(=O)N1CCC2(CC1)NN=C1C=C(N3CCN(c4ccccc4F)CC3)N=CN12,-8%
9,O=C(Nc1ccc(N2CCn3c(nc4ccccc43)C2)cc1)c1ccc(F)cc1,9%
10,Cc1ccc(NC(=O)Cn2c(=O)n(Cc3ccco3)c(=O)c3ccccc32)c(C)c1,-12%
11,N#CC(c1ccc(Cl)cc1)N1N=C(c2ccccc2)CC1c1ccccc1 (centres undefined),4%
12,Cc1cccc(CN(Cc2cccc(C)n2)C[C@H]2CCCCO2)n1,90%
13,O=C(Nc1[nH]c(=O)ncc1F)c1cc(F)c(F)cc1Br,95%
14,O=S(=O)(Nc1nncs1)c1cccs1,-10%
15,Cc1cc(C)nc(NCCC[C@H]2CCCCO2)n1,-6%
16,CCC(=O)N(Cc1ccc(-c2ccc(Cl)cc2)o1)[C@H]1CCS(=O)(=O)C1,38%
17,O=S1(=O)NCCCCN1Cc1ccccc1,-6%
18,Cc1ccc(Cn2cnc(NC(=O)CCn3c(=O)cc(C(F)F)c4cn(C)nc43)n2)cc1,-8%
19,O=C(O)c1cc(N2CCC(Cc3ccccc3)CC2)ccc1NC(=O)C1CCC1,-14%
20,CCn1cc(C)c(C(=O)O)c1CC(=O)NCc1ccc(F)cc1,-12%
21,COc1ccc(Cl)cc1CNC[C@H](C)O,-6%
22,Cc1cc(C(=O)NCC[C@H](C)n2nc(C)cc2C)c2c(-c3ccc(F)cc3)noc2n1,-9%
23,CN(C(=O)c1ccc(OCC(F)(F)F)nc1)C1(C#N)CCC1,2%
24,Cc1c(S(=O)(=O)N2CCC[C@H](C(=O)NC3CC3)C2)cnn1C,-4%
25,CCCN1C(=O)c2ccccc2N2C(=O)CC[C@@]12C(=O)Nc1ccccc1,91%

row,Structure (SMILES),% Inhibition
1,COc1ccccc1CN(C(=O)c1ccc(C)cc1)c1ccc(CC(=O)NCCN2CCCCC2)cc1,39%
2,O=C(c1ccco1)N1CC(n2cnnc2[C@@H]2CCCO2)C1,-2%
3,Cc1nc2cc3c(cc2n1CC(=O)Nc1ccc(Cl)cc1)OCCCO3,-4%
4,O=C1CCCC1C(c1ccccc1)N(C1=NS(=O)(=O)c2ccccc21)c1ccccc1 (centres undefined),-10%
5,Nc1nc2c(s1)CN(CCc1ccccc1)CC2,38%
6,O=C(Nc1cccc(Oc2c(F)c(F)c(-c3c(F)c(F)c(Oc4cccc(NC(=O)c5ccccc5)c4)c(F)c3F)c(F)c2F)c1)c1ccccc1,5%
7,Cc1cc(F)ccc1CS(=O)(=O)N1CCC(CN2CCOCC2)CC1,-8%
8,CC(C)N(CC(=O)Nc1nccs1)Cc1ccccn1,68%
9,COC(=O)[C@@H](NC(=O)NC1CCCCC1)C(C)(C)C,-2%
10,Cc1cccc(C(=O)N[C@H]2CCN(c3ccccc3)C2=O)c1,13%
11,COc1cccc(NC(=O)c2ccccc2C(=O)OCCN2CCOCC2)c1,-2%
12,COc1ccc(C2=CN(CC(=O)c3ccc(Cl)cc3)C3=CCCCCN23)cc1,47%
13,CS(=O)(=O)N1CC[C@H](N(C(=O)NCCc2ccccc2)C2CCOCC2)C1,-14%
14,Oc1cccc(CN[C@H]2CCCc3occc32)c1Cl,71%
15,Cc1nc(CC(=O)Nc2cc(C3CC3)nn2-c2ccccc2)cs1,1%
16,COC(=O)C1=C(C(=O)OC)SC(=C2C(=S)C(C)(C)N(C(=O)c3cccnc3)c3c(C)cc(C)cc32)S1,4%
17,CCc1nc2c(C(=O)N3CCOc4c(C)cc(C)cc43)ccnc2[nH]1,72%
18,Cc1cc(C)n(-c2ccc(CN3C(=O)NC4(CCCC4)C3=O)cc2)n1,-4%
19,CS(=O)(=O)N1CCC[C@H](Cn2nnnc2C=Cc2ccccc2)C1,8%
20,O=C(O)COc1ccccc1[C@H]1CC(O)=Nc2cccc3c2c1cn3Cc1cccc(F)c1,1%
21,COC(=O)COc1nonc1-c1ccccc1,7%
22,COc1cc(C(c2c(C)n(C)n(-c3ccccc3)c2=O)c2c(C)n(C)n(-c3ccccc3)c2=O)c(Br)c(Br)c1OCc1ccccc1,7%
23,Cc1ccc(C(=O)Nc2noc(-c3ccc(C)cc3)c2-c2ccccc2Cl)cc1,-11%
24,CCC(=O)N1CCc2sc(C(=O)NC3CCN(Cc4ccccc4)CC3)cc2C1,-5%
25,CC[C@@H](CO)NCc1cc(Br)ccc1OC,-11%

row,Structure (SMILES),% Inhibition
1,COc1ccccc1N1CCN(Cc2nc3ccccc3c(=O)n2-c2ccc(F)cc2)CC1,6%
2,Cn1c(-c2ccc(Br)cc2)cn2cc(-c3ccc(Cl)cc3)nc12,-5%
3,CC1CCC(C)(NC(=O)Nc2ccn(C(C)C)n2)CC1 (centres undefined),-11%
4,O=C(NCCN1CCCC1)c1ccc2nc(-c3ccc(Cl)cc3)cn2c1,18%
5,CC1(C)C[C@@H](NC(=O)COc2ccc(CO)cc2)CCO1,-1%
6,COc1ccc(C(=O)C[n+]2nc(CNc3ccc(Br)cc3)n3c2CCCCC3)cc1,84%
7,Cc1nn(C)c2c(N3CCc4ccccc4C3)nc(C3CC3)nc12,-7%
8,Brc1ccc(NCc2[nH]nnc2-c2ccccc2)cc1,2%
9,Cc1nn(-c2nc3ccccc3[nH]2)c2c1[C@@H](c1cccnc1)CC(=O)N2,79%
10,CCCC(=O)Nc1ccc(N2CCN(CC(=O)N(CC)CC)CC2)cc1C(=O)O,-2%
11,COc1ccc([C@@H]2c3[nH]c4ccc(OC)cc4c3CCN2C(=O)NCc2ccc(F)cc2)cc1,14%
12,CCn1cc(C(=O)O)c(=O)c2cc(F)c(N3CCN(S(=O)(=O)c4ccccc4)CC3)cc21,-10%
13,O=C(Nc1cc(NC(=O)c2ccc(F)cc2)cc(Oc2cccnc2)c1)c1ccc(F)cc1,-1%
14,S=c1cc(-c2ccccc2)n(Cc2ccco2)c2c1CCCC2,38%
15,O=C1CC(c2cccc(NC(=O)CCc3ccccn3)c2)CC(=O)N1,3%
16,Cc1ccc(-c2cc(O)cc(CC[C@H]3CCCCN3)c2)c(C)n1,53%
17,Cc1ccc(OCc2cccc(-c3nc4c5cn[nH]c5ncn4n3)c2)c(C)c1,-7%
18,CCOC(=O)c1nc(-c2cccnc2)cs1,-12%
19,COc1cc(OC)cc(C2(O)CCN(C(=O)CCc3ccccc3F)CC2)c1,-10%
20,CC(C)(C)OC(=O)N1CCN(C[C@H]2CN(c3ccc(F)cc3)C(=O)O2)CC1,-11%
21,CC(=O)Nc1ccc(NC(=O)CCC(C)C)cc1,-9%
22,O=C(Nc1cc(N2CCCS2(=O)=O)ccc1O)c1cccc(Oc2cccc(C(F)(F)F)c2)c1,100%
23,O=C(NC[C@H](O)c1ccc(Cl)s1)c1ccsc1,1%
24,Cc1nn(C)c(Oc2cccc(F)c2)c1NC(=O)CC(C)C,8%
